Calls of active or inactive are those of the source.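 The calls were made as follows: active = compounds that inhibit caspase-1 with a complete, partial or top-dose-only concentration response; inactive = the rest.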
These compounds were tested against Caspase-1 (Homo sapiens) (UniProt P29466) (assay: Confirmation Assay for Allosteric/Competitive Inhibitors of Caspase-1). Settings: Caspase-1 enzyme, fluorogenic peptide substrate, kinetic rate.
Description: NIH Molecular Libraries Screening Centers Network [MLSCN] NIH Chemical Genomics Center [NCGC] MLSCN Grant: 1 X01 MH078950-01 PI Name: Dr. James Wells, Dr. Enrique Perez-Paya, Dr.Janice Williams, Dr. Dennis Wolan, a person NCGC Assay Overview: The caspases (Cysteine Aspartyl Protease) comprise a related family of 14 dimeric proteases that are critical mediators of apoptosis (programmed cell death) and inflammation. The caspases represent an important class of drug targets for stroke, ischemia, cancer and inflammatory diseases. […] One goal of this project was to identify compounds that act as allosteric inhibitors via stabilizing the procaspase form of the enzyme. Previous work in Well's laboratory has shown that such allosteric inhibitors can be identified and these act by binding at the dimer interface of enzyme (Hardy, Lam et al., 2004). The biochemical assay was configured using purified caspase 1 at a high enzyme concentration to promote formation of the homodimers and thus facilitate the identification of allosteric inhibitors. The overall goal was to identify reversible inhibitors with better drug-like properties than the currently available set of aspartyl-containing peptidomimetics that covalently bind the active site. Caspase 1 was assayed using the profluorescent substrate […]. After initiation of the assay with substrate the plates were rapidly read using an automated robotic system (Kalypsys, Inc.) to maintain consistent timing. A kinetic mode of detection was used where the initial rate was collected (estimated final product formation was ~10%). Compounds were screened as a concentration-titration series that ranged from 57 uM to 0.7 nM. Below is the protocol used for caspase 1.
Caspase-1 was dispensed ([…]) into a 1536-well black solid-bottom microplate (Greiner Bio-One, Monroe, USA) using a Bio-RAPTR (Beckman Coulter, Fullerton, USA) nanoliter dispenser for automated addition of reagents, to give a final enzyme concentration of 2 nM. Assay buffer was 50 mM HEPES, pH7.4, containing 1M sodium citrate, 100 mM NaCl, 0.1 mM EDTA, 10 mM DTT, 0.01% CHAPS, 1% DMSO, and 0.1 mg/mL bovine serum albumin (BSA). Aliquots of test compound (23 nL) from a DMSO stock solution were transferred to the enzyme-containing wells using a pintool transfer station (Kalypsys Inc., San Diego, USA), and the plates were incubated for 15 min at room temperature. Each compound was added as a 12-point titration in duplicate. Substrate was dispensed ([…]) to give a final caged fluorescent peptide substrate (Ac-LEHD-AMC) concentration of […], and the initial reaction rate was monitored over 20 min at room temperature. Free AMC was measured by fluorescence detection (lex=340 nm, lem=450) with a ViewLux charge-coupled device-based imager (PerkinElmer, Waltham, USA). Percent inhibition was calculated from the median values of the uninhibited and the uncatalyzed controls, and IC50 values were determined by fitting the concentration-response data with a four-parameter Hill equation as previously described (http://www.ncgc.nih.gov/pub/openhts/curvefit/).

Row | SMILES | Potency | outcome
1 | CC(C)(C)[C@H](NC(=O)c1ccc(N)c(Cl)c1)C(=O)N1CCC[C@H]1C(=O)N[C@H](C#N)CC(=O)O | 0.316 nM (active) | –
2 | CC(=O)N[C@H](C(=O)N[C@@H](C)C(=O)N[C@H](C#N)CC(=O)O)C(C)C | – | inactive
3 | CC(C)(C)[C@H](NC(=O)c1cc(Cl)cc(Cl)c1)C(=O)N1CCC[C@H]1C(=O)N[C@H](C#N)CC(=O)O | 0.436 nM (active) | –
4 | CC(=O)N[C@@H](Cc1ccc(O)cc1)C(=O)N[C@H](C(=O)N[C@@H](C)C(=O)N[C@H](C#N)CC(=O)O)C(C)C | 2.51 nM (active) | –
5 | CCOC(=O)C[C@@H](C#N)NC(=O)[C@@H]1CCCN1C(=O)[C@@H](NC(=O)c1ccc(N)c(Cl)c1)C(C)(C)C | 145 nM (active) | –
6 | CC(C)(C)[C@H](NC(=O)c1ccc(N)c(Cl)c1)C(=O)N1CCC[C@H]1C(=O)N[C@H](C#N)Cc1nn[nH]n1 | 20.4 nM (active) | –
7 | COc1ccc(C(=O)N[C@H](C(=O)N2CCC[C@H]2C(=O)N[C@H](C#N)CC(=O)O)C(C)(C)C)cc1Cl | 0.439 nM (active) | –
8 | CC(C)(C)[C@H](NC(=O)c1ccc(C(F)(F)F)cc1)C(=O)N1CCC[C@H]1C(=O)N[C@H](C#N)CC(=O)O | 8.33 nM (active) | –
9 | Cc1ccccc1C(=O)N[C@H](C(=O)N1CCC[C@H]1C(=O)N[C@H](C#N)CC(=O)O)C(C)(C)C | 2.78 nM (active) | –
10 | CONC(=O)C[C@@H](C#N)NC(=O)[C@@H]1CCCN1C(=O)[C@@H](NC(=O)c1ccc(N)c(Cl)c1)C(C)(C)C | 145 nM (active) | –

— PubChem BioAssay AID2494 (National Center for Advancing Translational Sciences (NCATS), 2010)
